Test [1] is described as follows: NCI Yeast Anticancer Drug Screen. Data for the rad50 strain (AID 155).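 Note: 0% = growth of vehicle-only cultures of the same strain.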 The following applies: S. cerevisiae rad50 strain growth inhibition; at 50.0 µM; stronger effect = higher value. Put shortly:
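A DNA repair-deficient yeast mutant serves as the test organism; compound-induced growth inhibition is calculated against vehicle-treated cells.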

Test [2] can be described thus: NCI Yeast Anticancer Drug Screen. Data for the mec2-1 strain (AID 157). Conditions: S. cerevisiae mec2-1 strain, at 50.0 µM, stronger effect = higher value. In outline:
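Test agents were screened against the mec2-1 yeast strain, with defined DNA repair or cell cycle alteration. Growth was scored as inhibition against vehicle-only controls.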

Test [3] is described as follows: NCI Yeast Anticancer Drug Screen. Data for the sgs1 mgt1 strain (AID 161).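 Note: 0% = growth of cultures given vehicle only.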 Conditions: S. cerevisiae sgs1 mgt1 strain, at 50.0 µM, stronger effect = higher value. Put shortly: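 Read-out: growth inhibition vs vehicle controls. Cells: mutant yeast strain deficient in DNA damage repair.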
The nature of test [4]: NCI Yeast Anticancer Drug Screen. Data for the cln2 rad14 strain (AID 165).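 Note: 0% = growth equal to vehicle treated cultures.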 Conditions: S. cerevisiae cln2 rad14 strain, at 50.0 µM, stronger effect = higher value. In outline: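 Growth of compound-exposed yeast (cln2 rad14 genotype) measured and expressed as inhibition relative to vehicle.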
The nature of test [5]: NCI Yeast Anticancer Drug Screen. Data for the bub3 strain (AID 167). The following applies: S. cerevisiae bub3 mutant strain, at 50.0 µM, stronger effect = higher value. Put shortly: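 Inhibition values come from growth of compound-treated mutant yeast normalised to vehicle-treated controls.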
Test [6] in a line: NCI Yeast Anticancer Drug Screen. Data for the mlh1 rad18 strain (AID 175). The following applies: S. cerevisiae mlh1 rad18 strain growth inhibition; at 50.0 µM; stronger effect = higher value. In outline: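 In this whole-cell yeast screen, a strain with altered DNA damage repair is challenged with compound, and its growth is measured against matched vehicle-treated controls.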

SMILES strings stand for the structures. This is part of a sample that, as a whole, favours compounds with a hit. Of some 79,000 tested, about 15% had one in any assay. Unmarked numbers belong to inactive results. Calls of active or inactive are those of the source. Cut-off read from the data, not from the text of the source: active = growth inhibition above about 70%; inactive = the rest.

With `CC[N+](CC)(CC)CC(=O)c1ccc(Br)cc1`, the growth inhibition was 18.7% in test [1]; 12.7% in test [2]; 13.1% in test [3]; -0.35% in test [4]; 25% in test [5]; 8.2% in test [6].
As for `Cc1nccc2c3ccccc3n(S(=O)(=O)O)c12`, the growth inhibition in test [1] was -4.7%; in test [2], 26.1%; in test [3], 11.4%; in test [4] it was 55%; in test [5], -5.95%; in test [6] it was 9%.
Turning to `C=CCOC(=O)/C=C/C`, the growth inhibition is 7% in test [1]; 2.7% in test [2]; -4.05% in test [3]; -11.3% in test [4]; -2.55% in test [5]; -1.35% in test [6].
On to `CC1CN=C(N(C(=O)Nc2ccc(F)c(Cl)c2)c2ccccc2)S1` (stereo unspecified), for which the growth inhibition in test [1] was -1.55%; in test [2], 14.3%; in test [3], -12.3%; in test [4], 25.4%; in test [5], 41.3%; in test [6] it was -29.9%.
With `CC(=O)[C@@]1(O)CC[C@H]2[C@@H]3C[C@H](C)C4=CC(=O)CC[C@]4(C)[C@H]3[C@@H](O)C[C@@]21C`, the growth inhibition in test [1] was -27.9%; in test [2], -8.8%; in test [3], -19.1%; in test [4], -36.2%; in test [5], 12.7%; in test [6], -22.4%.
As for `Cc1onc(-c2ccccc2)c1NC(=O)OCc1ccc(-c2cc(C(F)(F)F)cc(C(F)(F)F)c2)o1`, the growth inhibition in test [1] was -0.4%; in test [2], -14.9%; in test [3] it was -2.65%; in test [4] it was 9.7%; in test [5], 4.4%; in test [6], 11.8%.
Consider `O=C(Nc1cc(-c2ccccc2)[nH]n1)c1ccccc1Cl`, for which the growth inhibition in test [1] was 22.1%; in test [2], 16.6%; in test [3], 60.5%; in test [4], 31.2%; in test [5], 42.1%; in test [6], 28.3%.
Regarding `Cc1ccc2nc(Nc3ccc(Cl)cc3)cc(C(O)C3CCCCN3)c2c1` (stereo unspecified), the growth inhibition in test [1] was 99.5% (active); in test [2] it was 99.8% (active); in test [3], 99.7% (active); in test [4], 99.2% (active); in test [5], 88.8% (active); in test [6], 99.5% (active).
For `CCOC(=O)Oc1ccc(Cl)cc1Cl`, the growth inhibition was 3.2% in test [1]; 14.1% in test [2]; 2.55% in test [3]; 5.2% in test [4]; -4.4% in test [5]; -3.8% in test [6].
Consider `Clc1cc(Cl)nc(Cl)n1`, for which the growth inhibition is 2.4% in test [1]; -7.1% in test [2]; -4.95% in test [3]; 21.1% in test [4]; 4.6% in test [5]; -1.65% in test [6].
`Cc1cc(=O)[nH]c(=O)[nH]1`: the growth inhibition was 5.85% in test [1]; -7.55% in test [2]; -16.6% in test [3]; -4.15% in test [4]; -17.7% in test [5]; -5.4% in test [6].
Take `CC(=O)OC1CC2C=CC1C2` (stereo unspecified): the growth inhibition in test [1] is -3.55%; in test [2], -3.8%; in test [3] it was 3.6%; in test [4], 1.65%; in test [5], 15.4%; in test [6] it was -7.7%.
Regarding `Cc1ccc(OCC2OC(n3cnc4nc(Nc5ccc(Cl)c(Cl)c5)nc(Cl)c43)CC2Oc2ccc(C)cc2)cc1` (stereo unspecified), the growth inhibition in test [1] is 6.9%; in test [2] it was 10.8%; in test [3], -40.2%; in test [4], 14.1%; in test [5], -20.3%; in test [6], -33%.
In the case of `O=c1[nH]c2cc([N+](=O)[O-])ccc2nc1/C=C(\O)c1ccccc1`, the growth inhibition in test [1] was -21.2%; in test [2], -18.4%; in test [3], -14.3%; in test [4] it was -3.7%; in test [5] it was -1.8%; in test [6], 3.3%.
With `CN1C(c2ccncc2)=NCC12CCCCC2`, the growth inhibition in test [1] is 17.2%; in test [2], 7.35%; in test [3], 3.6%; in test [4] it was 1.05%; in test [5], 13.2%; in test [6], -1.5%.
As for `CCOC(=O)c1cc(C)nc2c1c(=O)n(-c1ccccc1)c(=O)n2CCCCN1CCN(c2ccccc2)CC1`, the growth inhibition is -1.7% in test [1]; -13.2% in test [2]; 4.8% in test [3]; 3.25% in test [4]; -21.8% in test [5]; -29.1% in test [6].
Consider `ClC1CC2CCC1C2Br` (stereo unspecified) (tested in a mixture with another compound), for which the growth inhibition in test [1] was -19.6%; in test [2], -14.2%; in test [3], -21.1%; in test [4], -31.9%; in test [5] it was -0.45%; in test [6], -17.1%.
Regarding `COc1cc(C[C@H]2C(=O)OCC2Cc2ccc(OC)c(OC)c2)ccc1O` (stereo partly specified), the growth inhibition in test [1] was -39.1%; in test [2], -60.6%; in test [3], -26.9%; in test [4], -5.2%; in test [5] it was 2.05%; in test [6] it was -22.3%.
Turning to `N#CC1CNCCC1=N` (stereo unspecified), the growth inhibition in test [1] was -5.75%; in test [2] it was -3.2%; in test [3], 13.4%; in test [4], -1.1%; in test [5], -1.55%; in test [6] it was -6.8%.
Regarding `CCC[N+](C)(C)C`, the growth inhibition in test [1] is 5.65%; in test [2], -28.2%; in test [3], -1.15%; in test [4], 6.4%; in test [5] it was 1.6%; in test [6], -5.45%.
Turning to `CN(C)/C=C/C(=O)c1ccccc1`, the growth inhibition in test [1] was 61.6%; in test [2], 30.1%; in test [3] it was 17.6%; in test [4], -16.4%; in test [5] it was 6.05%; in test [6], 8.95%.

The values are drawn from PubChem BioAssay (NCI).
